# Residue numbers refer to the chain shown, from its start.
# Key:
# Test in all cases: yeast three-hybrid, YBZ-1, SC-Leu-His + 0.5 mM 3-AT, 4 days
# Details in all cases: tags: N-Gal4 AD-HA kept; label: inside an RPR1-promoter hybrid RNA with tandem MS2 sites; ssRNA
# PUM1 PUF domain R3-LFE = PUM1 PUF domain R3-LFE (Homo sapiens, UniProt Q14671 828-1176, C935L;R936F;Q939E)
# How it was run: (§1)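 Pumilio-1 PUF domain libraries, randomized (NNK) at the three base-contacting residues of each repeat, were co-expressed with matching RNA elements from a centromeric plasmid in strain YBZ-1 (LexA–MS2 coat fusion, HIS3 reporter). Transformants were plated on SC-Leu (input) and SC-Leu-His + 0.5 mM 3-AT (selection) for four days, and repeat regions were PCR-amplified and Illumina-sequenced. The interaction score is the log2 change in variant frequency from input to selection, with pseudocount 1 where absent.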
# PUM1 PUF domain R3-RQS = PUM1 PUF domain R3-RQS (Homo sapiens, UniProt Q14671 828-1176, C935R;R936Q;Q939S)
# How it was run: as §1
# PUM1 PUF domain R8-RFD = PUM1 PUF domain R8-RFD (Homo sapiens, UniProt Q14671 828-1176, N1122R;Y1123F;Q1126D)
# How it was run: as §1
# PUM1 PUF domain R8-KHR = PUM1 PUF domain R8-KHR (Homo sapiens, UniProt Q14671 828-1176, N1122K;Y1123H;Q1126R)
# How it was run: as §1
# PUM1 PUF domain R6-GFR = biological target: T1, PUM1 PUF domain R6-GFR (Homo sapiens, UniProt Q14671 828-1176, N1043G;Y1044F;Q1047R)
# T1 sequence: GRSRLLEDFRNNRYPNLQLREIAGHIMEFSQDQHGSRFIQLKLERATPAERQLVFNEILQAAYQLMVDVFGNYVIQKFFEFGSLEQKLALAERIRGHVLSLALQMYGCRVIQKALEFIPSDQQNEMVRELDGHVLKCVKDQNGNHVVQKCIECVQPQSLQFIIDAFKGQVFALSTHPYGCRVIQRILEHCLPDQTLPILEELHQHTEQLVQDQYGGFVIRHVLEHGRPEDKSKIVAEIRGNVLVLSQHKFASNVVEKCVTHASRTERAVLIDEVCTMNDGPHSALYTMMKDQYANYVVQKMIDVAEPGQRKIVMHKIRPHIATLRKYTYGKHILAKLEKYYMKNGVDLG
# How it was run: as §1
# PUM1 PUF domain R2-RRA = PUM1 PUF domain R2-RRA (Homo sapiens, UniProt Q14671 828-1176, N899R;Y900R;Q903A)
# How it was run: as §1
# PUM1 PUF domain R4-PWQ = PUM1 PUF domain R4-PWQ (Homo sapiens, UniProt Q14671 828-1176, N971P;H972W)
# How it was run: as §1
# PUM1 PUF domain R4-FNG = PUM1 PUF domain R4-FNG (Homo sapiens, UniProt Q14671 828-1176, N971F;H972N;Q975G)
# How it was run: as §1
# PUM1 PUF domain R4-RHI = PUM1 PUF domain R4-RHI (Homo sapiens, UniProt Q14671 828-1176, N971R;Q975I)
# How it was run: as §1
# PUM1 PUF domain R1-QLR = PUM1 PUF domain R1-QLR (Homo sapiens, UniProt Q14671 828-1176, S863Q;R864L;Q867R)
# How it was run: as §1
# PUM1 PUF domain R1-KAN = PUM1 PUF domain R1-KAN (Homo sapiens, UniProt Q14671 828-1176, S863K;R864A;Q867N)
# How it was run: as §1
# PUM1 PUF domain R6-LFA = biological target: T2, PUM1 PUF domain R6-LFA (Homo sapiens, UniProt Q14671 828-1176, N1043L;Y1044F;Q1047A)
# T2 sequence: T1 sequence with G216L, R220A
# How it was run: as §1
# PUM1 PUF domain R5-LNS = PUM1 PUF domain R5-LNS (Homo sapiens, UniProt Q14671 828-1176, C1007L;R1008N;Q1011S)
# How it was run: as §1
# PUM1 PUF domain R1-KTQ = PUM1 PUF domain R1-KTQ (Homo sapiens, UniProt Q14671 828-1176, S863K;R864T)
# How it was run: as §1
# PUM1 PUF domain R4-DWT = PUM1 PUF domain R4-DWT (Homo sapiens, UniProt Q14671 828-1176, N971D;H972W;Q975T)
# How it was run: as §1
# PUM1 PUF domain R3-API = PUM1 PUF domain R3-API (Homo sapiens, UniProt Q14671 828-1176, C935A;R936P;Q939I)
# How it was run: as §1
# PUM1 PUF domain R3-SNF = PUM1 PUF domain R3-SNF (Homo sapiens, UniProt Q14671 828-1176, C935S;R936N;Q939F)
# How it was run: as §1
# PUM1 PUF domain R6-VWC = biological target: T3, PUM1 PUF domain R6-VWC (Homo sapiens, UniProt Q14671 828-1176, N1043V;Y1044W;Q1047C)
# T3 sequence: T1 sequence with G216V, F217W, R220C
# How it was run: as §1
# PUM1 PUF domain R5-LHC = PUM1 PUF domain R5-LHC (Homo sapiens, UniProt Q14671 828-1176, C1007L;R1008H;Q1011C)
# How it was run: as §1
# PUM1 PUF domain R7-TRR = PUM1 PUF domain R7-TRR (Homo sapiens, UniProt Q14671 828-1176, S1079T;N1080R;E1083R)
# How it was run: as §1
sequence,measurement,setting,value
GGCUAGAACUAGUGGAUCCCCCGGCGCCCGGCGGCUCGAGCCCGGGUAAGUGUAAUUAGUCUGCAUGCCGCCGGGCGCCAUGCCUGCAGGUCGACUCUAGAAAACAUG,binding signal,PUM1 PUF domain R3-LFE,1.57 log2 enrichment (interaction score)
same,binding signal,PUM1 PUF domain R3-RQS,4.09 log2 enrichment (interaction score)
GGCUAGAACUAGUGGAUCCCCCGGCGCCCGGCGGCUCGAGCCCGGGUAAGCGUAAAUAGUCUGCAUGCCGCCGGGCGCCAUGCCUGCAGGUCGACUCUAGAAAACAUG,binding signal,PUM1 PUF domain R8-RFD,4.38 log2 enrichment (interaction score)
same,binding signal,PUM1 PUF domain R8-KHR,6.43 log2 enrichment (interaction score)
GGCUAGAACUAGUGGAUCCCCCGGCGCCCGGCGGCUCGAGCCCGGGUAAGUGCAAAUAGUCUGCAUGCCGCCGGGCGCCAUGCCUGCAGGUCGACUCUAGAAAACAUG,binding signal,PUM1 PUF domain R6-GFR,6.98 log2 enrichment (interaction score)
GGCUAGAACUAGUGGAUCCCCCGGCGCCCGGCGGCUCGAGCCCGGGUAAGUGUAAAGAGUCUGCAUGCCGCCGGGCGCCAUGCCUGCAGGUCGACUCUAGAAAACAUG,binding signal,PUM1 PUF domain R2-RRA,2.69 log2 enrichment (interaction score)
GGCUAGAACUAGUGGAUCCCCCGGCGCCCGGCGGCUCGAGCCCGGGUAAGUGUAUAUAGUCUGCAUGCCGCCGGGCGCCAUGCCUGCAGGUCGACUCUAGAAAACAUG,binding signal,PUM1 PUF domain R4-PWQ,5.05 log2 enrichment (interaction score)
same,binding signal,PUM1 PUF domain R4-FNG,4.34 log2 enrichment (interaction score)
same,binding signal,PUM1 PUF domain R4-RHI,3.1 log2 enrichment (interaction score)
GGCUAGAACUAGUGGAUCCCCCGGCGCCCGGCGGCUCGAGCCCGGGUAAGUGUAAAUCGUCUGCAUGCCGCCGGGCGCCAUGCCUGCAGGUCGACUCUAGAAAACAUG,binding signal,PUM1 PUF domain R1-QLR,4.6 log2 enrichment (interaction score)
GGCUAGAACUAGUGGAUCCCCCGGCGCCCGGCGGCUCGAGCCCGGGUAAGUGUAAAUGGUCUGCAUGCCGCCGGGCGCCAUGCCUGCAGGUCGACUCUAGAAAACAUG,binding signal,PUM1 PUF domain R1-KAN,2.46 log2 enrichment (interaction score)
GGCUAGAACUAGUGGAUCCCCCGGCGCCCGGCGGCUCGAGCCCGGGUAAGUGAAAAUAGUCUGCAUGCCGCCGGGCGCCAUGCCUGCAGGUCGACUCUAGAAAACAUG,binding signal,PUM1 PUF domain R6-LFA,6.15 log2 enrichment (interaction score)
GGCUAGAACUAGUGGAUCCCCCGGCGCCCGGCGGCUCGAGCCCGGGUAAGUGUUAAUAGUCUGCAUGCCGCCGGGCGCCAUGCCUGCAGGUCGACUCUAGAAAACAUG,binding signal,PUM1 PUF domain R5-LNS,4.81 log2 enrichment (interaction score)
GGCUAGAACUAGUGGAUCCCCCGGCGCCCGGCGGCUCGAGCCCGGGUAAGUGUAAAUUGUCUGCAUGCCGCCGGGCGCCAUGCCUGCAGGUCGACUCUAGAAAACAUG,binding signal,PUM1 PUF domain R1-KTQ,5.82 log2 enrichment (interaction score)
GGCUAGAACUAGUGGAUCCCCCGGCGCCCGGCGGCUCGAGCCCGGGUAAGUGUAAAUAGUCUGCAUGCCGCCGGGCGCCAUGCCUGCAGGUCGACUCUAGAAAACAUG,binding signal,PUM1 PUF domain R4-DWT,6.18 log2 enrichment (interaction score)
same,binding signal,PUM1 PUF domain R3-LFE,3.02 log2 enrichment (interaction score)
same,binding signal,PUM1 PUF domain R3-API,3.13 log2 enrichment (interaction score)
same,binding signal,PUM1 PUF domain R3-SNF,2.65 log2 enrichment (interaction score)
same,binding signal,PUM1 PUF domain R6-VWC,3.32 log2 enrichment (interaction score)
same,binding signal,PUM1 PUF domain R5-LHC,2.44 log2 enrichment (interaction score)
same,binding signal,PUM1 PUF domain R6-GFR,4.38 log2 enrichment (interaction score)
same,binding signal,PUM1 PUF domain R8-KHR,2.92 log2 enrichment (interaction score)
GGCUAGAACUAGUGGAUCCCCCGGCGCCCGGCGGCUCGAGCCCGGGUAAGUCUAAAUAGUCUGCAUGCCGCCGGGCGCCAUGCCUGCAGGUCGACUCUAGAAAACAUG,binding signal,PUM1 PUF domain R7-TRR,3.35 log2 enrichment (interaction score)

# From PMC8384837, “Expanding the binding specificity for RNA recognition by a PUF domain”
